These sequences were tested against PGBD3 (assay: pooled miR-30 sensor sort-seq; sequence = guide strand). Conditions: shRNA.
Sequence TTGTGTTCTTATGACATTCAGC has a sensor-assay potency score (higher = more potent) of -0.605. TTCATTTGGAACAAATTTCATG showed a sensor-assay potency score (higher = more potent) of -0.714. Work on TTTCTTTAAAGCTACATCTGAT yielded a sensor-assay potency score (higher = more potent) of -0.534. Sequence TTTGGTGGTGCTGTAACTCTAC has a sensor-assay potency score (higher = more potent) of 0.653. With TTTGGAACAAATTTCATGCATC the sensor-assay potency score (higher = more potent) was -0.293. For TAAAGCTACATCTGATTCCAGT, the sensor-assay potency score (higher = more potent) was -0.329. Sequence TTTTCTTTAAAGCTACATCTGA has a sensor-assay potency score (higher = more potent) of -0.486. TTCATCAGGAGAGTCATCTTTA showed a sensor-assay potency score (higher = more potent) of 0.38. Sequence TACGCTTCTGAGGTCTTCCTTT has a sensor-assay potency score (higher = more potent) of -0.455. With TAAACGTAGATGGAACTTCATC the sensor-assay potency score (higher = more potent) was -1.36. For AACTTTGTCAATGTGATCCTTT, the sensor-assay potency score (higher = more potent) was 0.355. With TGCATTGTCAGCAACATGCAAA the sensor-assay potency score (higher = more potent) was -1.12.

Each sequence was assayed against PGD in the same assay as above. Conditions: shRNA.
TAGGAGGTTCTGAAGTTCCGGG gave a sensor-assay potency score (higher = more potent) of -0.239. For TAGGAATACACTTCTAATGATG, the sensor-assay potency score (higher = more potent) was -1.08. TCAACTTTGGAGACAGTCCTAT showed a sensor-assay potency score (higher = more potent) of -0.343. For TTGGTGTGGATAAACTGCCCTG, the sensor-assay potency score (higher = more potent) was -0.35. In the case of TTTCTTATCACCATCAAACTGG, the sensor-assay potency score (higher = more potent) is reported as -0.51. Sequence TTCAGAGATGATAAGCACCGAG has a sensor-assay potency score (higher = more potent) of -0.0452. Sequence TGACTTAAAGAAGTCGTCCAGT has a sensor-assay potency score (higher = more potent) of -0.436. Sequence TTGAGCGTAAGAGATGATCTTG has a sensor-assay potency score (higher = more potent) of 0.0723. In the case of TTGAGGTCTCGGCACCGTCTTG, the sensor-assay potency score (higher = more potent) is reported as -1.68. With TTTCCTAGGAATACACTTCTAA the sensor-assay potency score (higher = more potent) was 0.166.

Reference: the OligoGym collection
